Laboratory results from the OligoGym collection.

target: TMEM218; experiment: pooled miR-30 sensor sort-seq; sequence = guide strand; conditions: shRNA
Further: reference of the scale not given here.

Sequence | sensor-assay potency score (higher = more potent)
AATCTTAACTTCCACTTCTGGG | -0.603
TAACTTCCACTTCTGGGGCTGG | -0.428
TTAACTTCCACTTCTGGGGCTG | 0.528
AACATAATGGATTAAAACCAAG | -1.68
ATGTGATGATCACAGCACCGAA | -1.69
AAAGCCAGCAGGACATAGCGGC | -0.627
AAAAGCAACAGAACTGATGTGA | 0.455
TCTTAACTTCCACTTCTGGGGC | -0.618
TGTGATGATCACAGCACCGAAG | -0.957
ATCCACAATCTTAACTTCCACT | -0.762
AAAAAAATGACAGAGAACCTCG | 0.153

target: TMEM229B; experiment: as above; conditions: shRNA

Sequence | sensor-assay potency score (higher = more potent)
TCGAACTGGGAGTAGTCCCAGG | -0.884
ATGGCATACAGGTACCAGCGGG | -1.1
TCAGCGTCCTTGTCGAAGCGGA | -0.896
TGGCATACAGGTACCAGCGGGA | -0.837
TTGCGGATGATGAACTGCTCCA | -0.427
TCACCTCGCAGAAGTAGCCGTG | -0.46
TCCACGATGAGGATGGAGGTGC | -1.19
TGAAGTCAAAGTCGAACTGGGA | -0.249
AACTCCCACAGGTAGGTCCAGA | -1.06
AAGTTCACCACGAACTCCCAGG | -0.691
TCCTTGTCGAAGCGGAGGCGGA | -1.59
ATCACCTCGCAGAAGTAGCCGT | -0.867

target: TMEM22; experiment: as above; conditions: shRNA

Sequence | sensor-assay potency score (higher = more potent)
TAAAAGAAGAGTCGTAATCTGT | -0.127
TTAACAAAGAATTGTCTTCATC | -1.39
TTTTTTTCTGCAAAGCTCTGGA | 0.243
TTGTCCAATCTCATTGATCATT | -1.19
TTGATCATTGGGTCTTCTGTTG | -0.772
TATAACACAAAAGACATTCATA | -0.457
TAGTATTTCCTGGTAGTCCTGC | -0.0251
TTTCTTTGGATTTTCCTCCATA | -0.74
ATTGTCTTCATCAACAATGTTT | -0.906
TAACACACAACTAACACAGATA | -0.611
TTCACCATCACTGTGTTGGGAT | 0.611

target: TMEM231; experiment: as above; conditions: shRNA

Sequence | sensor-assay potency score (higher = more potent)
TCTCTAGTCGAAACGAGCGGGA | -0.413
TTCTCTAGTCGAAACGAGCGGG | 0.0646
TGAGGTCGTAGTCATAGGCAAA | -1.58
TTAAAATGTAACATGTCCGTCT | 0.405
TAAGAAATGACTTCCACAGGGT | 0.705
TTCTTCTCTAGTCGAAACGAGC | -1.58
